From PubChem BioAssay (NCI) come the findings set out here.

This is part of a sample that, as a whole, favours compounds with a hit. Of some 83,000 tested, about 20% had one in any assay.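 96-well plates, one dose, 48 hours. Percent growth reported; active if below 10.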 A number with no mark means an inactive call. Active and inactive are the calls of the source.

Among the test systems are T-47D breast; BT-549 breast; MDA-MB-435 melanoma; MCF7 breast; HCT-116 colon; HCC-2998 colon; KM12 colon; SW-620 colon.
Common to all, as to assay: NCI-60 one-dose screen, 48 h (100 = growth as untreated, 0 = no growth, -100 = all killed)
Details in all cases: 10 µM unless noted

In the case of `COc1ccccc1/C=C1\Oc2ccc(O)c(O)c2C1=O`, the growth was 86.3% with T-47D breast; 89.5% with BT-549 breast; 93.4% with MDA-MB-435 melanoma; 88.2% in the assay on MCF7 breast; 83.7% in the assay with HCT-116 colon; 96.8% in the assay on HCC-2998 colon. In addition, the growth in the assay with KM12 colon is 99.7%.

For `Clc1ccc(CSc2nnc(-c3ccc(Cl)cc3)n2-c2ccccc2)cc1`, the growth was 80.9% in the assay on T-47D breast; 58.6% in the assay on BT-549 breast; 91.6% in the assay on SW-620 colon; 84.5% with MCF7 breast; 75.3% in the assay on HCT-116 colon; 95.8% with HCC-2998 colon. In the assay with KM12 colon, the growth was 92.6%.

With `O=C(CSc1nnc(-c2cccs2)n1-c1ccccc1)Nc1ccccc1F`, the growth is 88.9% in the assay with T-47D breast; 89.2% in the assay with BT-549 breast; 3.39% (active) in the assay on MDA-MB-435 melanoma; 58.9% in the assay with MCF7 breast; 83.7% with HCT-116 colon; 91.6% in the assay with HCC-2998 colon. Further, the growth in the assay on KM12 colon is 61.5%.

For `Cn1cc(-c2cc3ncnc(Nc4ccc(NC(=O)Nc5cc(C(C)(C)C)on5)cc4)c3s2)cn1`, the growth with T-47D breast is 1.81% (active); with BT-549 breast, 16.4%; with SW-620 colon, 24.4%; in the assay on MCF7 breast, 18.5%; in the assay on HCT-116 colon, 12.7%; with HCC-2998 colon, 74.1%. The growth with KM12 colon was 15.7%.

For `O=C(CSc1nc2ccccc2c(=O)n1-c1ccccc1)N/N=C/c1ccc(Oc2ccc(Cl)cc2)cc1`, the growth in the assay on T-47D breast was 82.5%; in the assay with BT-549 breast, 69.9%; in the assay on MDA-MB-435 melanoma, 84.6%; with MCF7 breast, 64.5%; in the assay on HCT-116 colon, 5.62% (active); with HCC-2998 colon it was 95.4%. For the same molecule, the growth in the assay on KM12 colon is 83.7%.

Consider `COc1ccc(-c2cnc(NC(=O)CCCCCCNC(=O)C(O)(O)C(F)(F)F)s2)cc1`, for which the growth in the assay on T-47D breast was 0.87% (active); in the assay with BT-549 breast it was -11.9% (active); with SW-620 colon, 0.251% (active); in the assay with MCF7 breast, 7.73% (active); in the assay with HCT-116 colon it was -9.91% (active); in the assay with HCC-2998 colon, -46.5% (active). For the same molecule, the growth in the assay with KM12 colon was -47.8% (active).

For the molecule `O=C1CSC(c2cn(-c3ccccc3)nc2-c2ccc(Cl)cc2)N1c1ccccc1` (stereo not drawn), the growth is 102% in the assay with T-47D breast; 109% with BT-549 breast; 120% in the assay with SW-620 colon; 83.5% with MCF7 breast; 95.4% in the assay with HCT-116 colon; 111% with HCC-2998 colon. Further, the growth in the assay with KM12 colon is 102%.

For the molecule `Cc1nc(/N=C(N)/N=C(\N)c2cccc(Br)c2)sc1C`, the growth was 56.4% in the assay with T-47D breast; 84.7% with BT-549 breast; 10.8% in the assay on MDA-MB-435 melanoma; 13.2% with MCF7 breast; 25.4% in the assay with HCT-116 colon; 64.9% in the assay on HCC-2998 colon. The growth in the assay with KM12 colon was 37.4%.

With `Cc1ccc2c(n1)C(=O)C(Cl)=C(Nc1cc(C(F)(F)F)cc(C(F)(F)F)c1)C2=O`, the growth is -9.18% (active) in the assay with T-47D breast; 115% with BT-549 breast; 93.8% with MDA-MB-435 melanoma; -24.9% (active) in the assay on MCF7 breast; 42% with HCT-116 colon; 96.5% in the assay with HCC-2998 colon. In addition, the growth in the assay on KM12 colon was 97%.

For `CC1=C(C)C(=O)C(Nc2ccc3c(c2)OCO3)=C(Br)C1=O`, the growth with T-47D breast was 30.3%; in the assay on BT-549 breast, 107%; in the assay with MDA-MB-435 melanoma, 103%; in the assay with MCF7 breast, 77.5%; with HCT-116 colon it was 85.6%; in the assay with HCC-2998 colon, 105%. Besides, the growth in the assay with KM12 colon is 97.4%.

As for `COc1ccc(-c2c(C(N)=O)c(N)n(Cc3nc4ccccc4[nH]3)c(=O)c2C#N)c(OC)c1`, the growth with T-47D breast is 89.6%; with BT-549 breast, 105%; in the assay on SW-620 colon, 105%; in the assay with MCF7 breast it was 76.5%; in the assay with HCT-116 colon, 104%; in the assay with HCC-2998 colon, 110%. In the assay with KM12 colon, the growth was 99.8%.

On to `Cc1[nH]c(C(=O)Nc2ccc(C(=O)NCC3CCNCC3)cc2OC(C)C)c(Cl)c1Cl`, for which the growth is 77.6% in the assay with T-47D breast; 92.6% in the assay with BT-549 breast; 33.6% in the assay with SW-620 colon; -76.3% (active) in the assay with MCF7 breast; 33.2% with HCT-116 colon; 55.3% in the assay with HCC-2998 colon. The growth in the assay on KM12 colon is 56%.

Take `Clc1ccc2[nH]cc(-c3nn4cc(-c5ccncc5)nc4s3)c2c1`: the growth with T-47D breast is 6.38% (active); with BT-549 breast, -54.3% (active); in the assay with MDA-MB-435 melanoma, 51%; with MCF7 breast, 24.2%; with HCT-116 colon it was 10.8%; with HCC-2998 colon it was 85.3%. Moreover, the growth in the assay with KM12 colon is 47.7%.

`COc1cc2oc(-c3cccc(NC(=O)[C@@H](N)C(C)C)c3)cc(=O)c2c(OC)c1OC`: the growth is 87.3% in the assay with T-47D breast; 104% in the assay with BT-549 breast; 109% in the assay with MDA-MB-435 melanoma; 92.9% with MCF7 breast; 98.6% in the assay with HCT-116 colon; 109% with HCC-2998 colon. The growth in the assay on KM12 colon is 101%.

Regarding `COc1ccc2c(c1)c(-c1nc(N)nnc1-c1c[nH]c3ccccc13)cn2C`, the growth with T-47D breast is 41.2%; in the assay with BT-549 breast it was 49.2%; in the assay on MDA-MB-435 melanoma, -47.8% (active); with MCF7 breast, 15%; in the assay on HCT-116 colon it was 23.1%; in the assay with HCC-2998 colon it was 82.9%. Also, in the assay with KM12 colon, the growth was 24.4%.

With `CC(C)(C)c1cc(NC(=O)Nc2ccc(-c3cn4c5c(sc4n3)CCc3cn(CCCN4CCCCC4)cc3-5)cc2)no1`, the growth with T-47D breast was -32.8% (active); with BT-549 breast it was 109%; with SW-620 colon, -68.2% (active); in the assay with MCF7 breast it was -79% (active); with HCT-116 colon, -96.2% (active); in the assay on HCC-2998 colon, -82.7% (active). For the same molecule, the growth in the assay on KM12 colon is -78% (active).

Consider `Nn1c(=O)n(-c2cccc(C(F)(F)F)c2)c(=O)c2cc(-c3ccc(F)cc3F)ccc21`, for which the growth with T-47D breast was -13.8% (active); in the assay on BT-549 breast, -6.33% (active); with SW-620 colon, 17%; with MCF7 breast, 1.3% (active); in the assay on HCT-116 colon, 3.16% (active); with HCC-2998 colon, 12.5%.

For `CCOC(=O)c1c(NCC(=O)Nc2cccc([N+](=O)[O-])c2)sc(C(C)=O)c1C`, the growth in the assay with T-47D breast is 34.6%; in the assay with BT-549 breast, -40.7% (active); with SW-620 colon, 3.65% (active); with MCF7 breast, -9.04% (active); with HCT-116 colon, -14.3% (active); with HCC-2998 colon, -62.3% (active). Also, the growth in the assay with KM12 colon is -7.12% (active).

As to `OCC(Nc1ncnc2ccc(-c3cnc4cnccn34)cc12)c1ccccc1` (stereo not drawn), the growth with T-47D breast was 28.4%; in the assay on BT-549 breast, 76.2%; in the assay on MDA-MB-435 melanoma it was 90%; in the assay with MCF7 breast, 60.9%; in the assay with HCT-116 colon, 79.3%; with HCC-2998 colon it was 82.9%. Also, the growth in the assay on KM12 colon was 80.9%.

For `N#Cc1c(-c2cccs2)c(C#N)c(=O)n(Cc2nc3ccccc3[nH]2)c1N`, the growth with T-47D breast was 74.8%; with BT-549 breast, 102%; in the assay on MDA-MB-435 melanoma it was 110%; with MCF7 breast, 66.1%; in the assay with HCT-116 colon, 100%; in the assay with HCC-2998 colon, 116%. Also, the growth in the assay on KM12 colon was 102%.

On to `N#Cc1c(-c2ccc(Br)cc2)cc(-c2c[nH]c3ccccc23)nc1N`, for which the growth in the assay with T-47D breast was 29.7%; in the assay with BT-549 breast it was 32.1%; in the assay with SW-620 colon, 27.8%; in the assay with MCF7 breast, 18.5%; in the assay with HCT-116 colon it was 27.6%; in the assay on HCC-2998 colon it was 60.3%.

In the case of `Cc1ccc(Nc2nc(SC(C)C)nc(-c3ccccc3)c2C#N)cc1`, the growth with T-47D breast was 88.4%; in the assay on BT-549 breast, 79.6%; in the assay on SW-620 colon, 89.2%; in the assay on MCF7 breast it was 92.3%; in the assay with HCT-116 colon it was 92.1%; with HCC-2998 colon it was 88.2%. In addition, the growth with KM12 colon was 96.1%.

In the case of `CC1CC(=O)C2=C(C1)Nc1ccc(Br)cc1CC2c1c[nH]c2ccc(Br)cc12` (stereo not drawn), the growth with T-47D breast is 33.4%; with BT-549 breast it was 64.9%; in the assay on SW-620 colon, 33.5%; in the assay on MCF7 breast, 16.7%; with HCT-116 colon, 24.2%; with HCC-2998 colon, 69.6%. In addition, the growth in the assay with KM12 colon is 28.1%.

For `COc1ccc(N2CCN(C3=C(Cl)C(=O)c4ncccc4C3=O)CC2)cc1`, the growth in the assay with T-47D breast was -53.3% (active); with BT-549 breast, 111%; with SW-620 colon, -4.75% (active); with MCF7 breast it was -27.6% (active); with HCT-116 colon, -59.7% (active); in the assay with HCC-2998 colon, 107%. Moreover, the growth with KM12 colon is 95.7%.

In the case of `O=C(/C=C/c1csc(Br)n1)NO`, the growth with T-47D breast was 8.14% (active); in the assay with BT-549 breast, 80.7%; with MDA-MB-435 melanoma it was 5.36% (active); in the assay on MCF7 breast, 24.6%; with HCT-116 colon, 5.92% (active); in the assay with HCC-2998 colon, 29.2%. In the assay with KM12 colon, the growth is 34.9%.

With `N#C/C(=C\c1cccc2c1OCO2)C(=O)Nc1sc2c(c1C#N)CCCC2`, the growth was 93.8% with T-47D breast; 107% in the assay with BT-549 breast; 106% in the assay on SW-620 colon; 97.6% with MCF7 breast; 98.4% with HCT-116 colon; 120% in the assay with HCC-2998 colon. In addition, the growth in the assay on KM12 colon was 103%.

Consider `C/C(=N\NC(=O)/C=C/CC(=O)O)c1nnn(-c2ccc([N+](=O)[O-])cc2)c1C`, for which the growth was 98.9% in the assay on T-47D breast; 103% in the assay with BT-549 breast; 100% in the assay on SW-620 colon; 97.8% in the assay on MCF7 breast; 97.9% in the assay with HCT-116 colon; 105% in the assay with HCC-2998 colon. Besides, the growth in the assay with KM12 colon is 97.2%.

Regarding `Cn1c2nc3ccccc3c-2cc2ccccc21`, the growth in the assay on T-47D breast is 37.4%; with BT-549 breast, 101%; in the assay on SW-620 colon, 28.3%; with MCF7 breast, 10.9%; in the assay on HCT-116 colon it was 22.1%; in the assay on HCC-2998 colon, 52.9%. In the assay on KM12 colon, the growth was 31.8%.

On to `O=c1c2cc(-c3ccc(F)cc3F)ccc2n(Nc2ccccc2)c(=O)n1-c1cccc(C(F)(F)F)c1`, for which the growth is 8.44% (active) in the assay with T-47D breast; 3.91% (active) in the assay with BT-549 breast; 16% in the assay with SW-620 colon; 4.02% (active) with MCF7 breast; 7.14% (active) in the assay on HCT-116 colon; 14.7% in the assay with HCC-2998 colon. In addition, the growth in the assay on KM12 colon was 11.4%.

Turning to `NC1[C@H]2CN(c3cnc(C(=O)Nc4cc(F)cc5cccnc45)cn3)C[C@@H]12` (stereo partly drawn), the growth in the assay with T-47D breast is 32.4%; in the assay on BT-549 breast, 91.8%; in the assay on MDA-MB-435 melanoma, 90%; in the assay on MCF7 breast, 6.12% (active); in the assay on HCT-116 colon it was 10.7%; with HCC-2998 colon it was 84.3%. Besides, the growth in the assay with KM12 colon is 87.4%.
